In PubChem BioAssay (NCI):
The panel holds about 83,000 compounds, 20% with a hit somewhere; the sample as a whole holds those more often.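 96-well plates, one dose, 48 hours. Percent growth reported; active if below 10.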 A number with no mark means an inactive call. Calls of active or inactive are those of the source.

Experiments:
Test in all cases: NCI-60 one-dose screen, 48 h (100 = growth as untreated, 0 = no growth, -100 = all killed)
Details in all cases: 10 µM unless noted
[1] = tested on: DU-145 prostate
[2] = tested on: K-562 leukemia
[3] = tested on: MALME-3M melanoma
[4] = tested on: MDA-MB-231 breast
[5] = tested on: RXF 393 renal
[6] = tested on: SF-268 CNS
[7] = tested on: SF-295 CNS
[8] = tested on: SF-539 CNS
[9] = tested on: UACC-257 melanoma
[10] = tested on: M14 melanoma
[11] = tested on: HCT-15 colon
[12] = tested on: HT29 colon
[13] = tested on: SNB-75 CNS
[14] = tested on: SNB-19 CNS
[15] = tested on: U251 CNS
[16] = tested on: PC-3 prostate
[17] = tested on: SK-MEL-5 melanoma
[18] = tested on: UACC-62 melanoma
[19] = tested on: LOX IMVI melanoma
[20] = tested on: SK-MEL-28 melanoma

## COc1cc(CCC[P+](c2ccccc2)(c2ccccc2)c2ccccc2)c(OC)c(OC)c1OC
[1]
  growth: 79.6%
[2]
  growth: 39.8%
[3]
  growth: 53.7%
[4]
  growth: 61.5%
[5]
  growth: 54.2%
[6]
  growth: 64.7%
[7]
  growth: 82.5%
[8]
  growth: 57.7%
[9]
  growth: 60.7%
[10]
  growth: 62%
[11]
  growth: 68.2%
[12]
  growth: 112%
[13]
  growth: 29.7%
[14]
  growth: 78%
[15]
  growth: 77.7%
[16]
  growth: 75.6%
[17]
  growth: 76%
[18]
  growth: 31.1%
[19]
  growth: 79.2%
[20]
  growth: 74.4%

## CNc1nc2c(s1)C(c1cc(F)ccc1F)CC(=O)N2 (stereo unspecified)
[1]
  growth: 76.3%
[2]
  growth: 18.5%
[3]
  growth: 70.2%
[4]
  growth: 69.6%
[5]
  growth: 75.5%
[6]
  growth: 79.3%
[7]
  growth: 87.4%
[8]
  growth: 53.8%
[9]
  growth: 86.7%
[10]
  growth: 47.3%
[11]
  growth: 42%
[12]
  growth: 82.4%
[13]
  growth: 32.4%
[14]
  growth: 72.2%
[15]
  growth: 67.6%
[16]
  growth: 81.1%
[17]
  growth: 64.5%
[18]
  growth: 50.1%
[20]
  growth: 69.6%

## COc1nc2ccccc2cc1-c1nc2c(cnn2-c2ccccc2)c(=O)[nH]1
[1]
  growth: 61%
[2]
  growth: 16.7%
[3]
  growth: 75.6%
[4]
  growth: 58.3%
[5]
  growth: 67.1%
[6]
  growth: 53.6%
[7]
  growth: 43.8%
[8]
  growth: 28.9%
[9]
  growth: 55.5%
[10]
  growth: 23.9%
[11]
  growth: 24.8%
[12]
  growth: 9.45% (active)
[13]
  growth: 28.2%
[14]
  growth: 42.1%
[15]
  growth: 37.8%
[16]
  growth: 41.2%
[17]
  growth: 41.7%
[18]
  growth: 36.3%
[19]
  growth: 35%
[20]
  growth: 56.7%

## CCOC(=O)c1c(C)oc2ncnc(N3CCN(C(=O)COc4ccc(C(C)(C)C)cc4)CC3)c12
[1]
  growth: 87.5%
[2]
  growth: 53.5%
[3]
  growth: 70.2%
[4]
  growth: 80.5%
[5]
  growth: 92.1%
[6]
  growth: 91%
[7]
  growth: 79.9%
[8]
  growth: 96.1%
[9]
  growth: 78.4%
[10]
  growth: 74.5%
[11]
  growth: 79.8%
[12]
  growth: 90.2%
[13]
  growth: 93.5%
[14]
  growth: 85.4%
[15]
  growth: 89.5%
[16]
  growth: 59.3%
[17]
  growth: 34.8%
[18]
  growth: 42.9%
[19]
  growth: 75.5%
[20]
  growth: 85.4%

## O=C(CCN1C(=O)/C(=C/c2ccc(O)cc2)SC1=S)Nc1ccc(Cl)cc1
[1]
  growth: 108%
[2]
  growth: 89.7%
[3]
  growth: 89.9%
[4]
  growth: 86.3%
[5]
  growth: 108%
[6]
  growth: 90.9%
[7]
  growth: 92.9%
[8]
  growth: 96.1%
[9]
  growth: 101%
[10]
  growth: 100%
[11]
  growth: 91.2%
[12]
  growth: 108%
[13]
  growth: 90.4%
[14]
  growth: 89.7%
[15]
  growth: 96.5%
[16]
  growth: 88.1%
[17]
  growth: 99.2%
[18]
  growth: 83.3%
[20]
  growth: 99.2%

## CC(=O)Oc1ccccc1C(=O)N=C1[Se]CCCN1C(=O)c1ccccc1OC(C)=O
[1]
  growth: 15.8%
[2]
  growth: 32.1%
[3]
  growth: -27.1% (active)
[4]
  growth: -57.6% (active)
[5]
  growth: 6.8% (active)
[6]
  growth: -14.1% (active)
[7]
  growth: 17.5%
[8]
  growth: -42.5% (active)
[9]
  growth: 57.4%
[10]
  growth: -10.4% (active)
[11]
  growth: 21.5%
[12]
  growth: 95.5%
[13]
  growth: -28.9% (active)
[14]
  growth: -55.1% (active)
[15]
  growth: 23.4%
[16]
  growth: 19.6%
[17]
  growth: 74.8%
[18]
  growth: 73.6%
[20]
  growth: 18.5%

## OC(COc1ccccc1)CN1CCN(c2ccc(Cl)cc2)CC1 (stereo unspecified)
[1]
  growth: 110%
[2]
  growth: 73.8%
[3]
  growth: 128%
[4]
  growth: 94%
[5]
  growth: 113%
[6]
  growth: 99.4%
[7]
  growth: 111%
[8]
  growth: 116%
[9]
  growth: 87.7%
[10]
  growth: 101%
[11]
  growth: 115%
[12]
  growth: 101%
[13]
  growth: 95.2%
[14]
  growth: 95.4%
[15]
  growth: 102%
[16]
  growth: 82%
[17]
  growth: 96.2%
[18]
  growth: 90.3%
[20]
  growth: 96.9%

## Cc1cccc(NC2=C(Cl)C(=O)c3nc(C)ccc3C2=O)c1
[1]
  growth: -80.2% (active)
[2]
  growth: 2.91% (active)
[3]
  growth: -75.3% (active)
[4]
  growth: -75.1% (active)
[5]
  growth: -19.8% (active)
[6]
  growth: 58.2%
[7]
  growth: 12.7%
[8]
  growth: -79% (active)
[9]
  growth: -80.2% (active)
[10]
  growth: -45% (active)
[11]
  growth: -54.8% (active)
[12]
  growth: 115%
[13]
  growth: -64.9% (active)
[14]
  growth: 23.7%
[15]
  growth: 32.8%
[16]
  growth: 24.6%
[17]
  growth: -93% (active)
[18]
  growth: -67% (active)
[19]
  growth: -54.6% (active)
[20]
  growth: -54.5% (active)
